# Experimental data from the supplement of paper PMC9948646.
# Values without a mark were called inactive.
# Tested on: gramicidin D channels in DC22:1PC lipid vesicles (bilayer-modifying potency)
# Test: initial Tl+ fluorescence quench rate relative to no-drug control (NormRate, gramicidin monomer-dimer shift) (ratio (fold of control)); higher = stronger bilayer-modifying effect (equilibrium shifted toward conducting dimers), active = 1.5 or more
# Conditions: 10 µM; lipid concentration 50 µM; temperature: 25 °C
# Experimental: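 Stopped-flow fluorescence quench assay: ANTS-loaded DC22:1PC large unilamellar vesicles doped with gramicidin D (1:2000), 50 µM lipid, equilibrated 10 min with 10 µM drug (0.1% DMSO), mixed with Tl+ quench buffer at 25°C. Initial quench rate (Tl+ influx) was fitted with a modified stretched exponential and normalised to the no-drug control rate (NormRate); duplicates from two independent LUV preparations (triplicates for 7 drugs).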
row,SMILES,initial Tl+ fluorescence quench rate
1,O=C1O[C@@H](CO)CN1c1cc(F)c(C2=CCN(Cc3ccccc3)CC2)c(F)c1,1.13
2,CO[C@@H]1CN(c2ccc(C#C[C@@]3(O)CN4CCC3CC4)c(Cc3ccccc3)n2)C[C@H]1O,1.06
3,C[C@@H]1CO[C@](Cn2cncn2)(c2ccc(Oc3ccc(Cl)cc3)cc2Cl)O1,2.49 (active)
4,Nc1c2c(nc3sc4c(c13)CCCC4)CCCC2,1.07
5,CC(C)(C)[C@@H](O)[C@H](Oc1ccc(-c2ccccc2)cc1)n1cncn1,2.39 (active)
6,CO/N=C(\C(=O)OC)c1ccccc1CO/N=C(\C)c1cccc(C(F)(F)F)c1,1.36
7,O=C1O[C@@H](COc2ccon2)CN1c1cc(F)c(C2=CCN(Cc3ccccc3)CC2)c(F)c1,1.31
8,Cc1cccc(C(=O)Nc2ccnc(N(C)C3CCN(CC(C)C)CC3)c2)c1,1.12
9,Cc1nn(C)c(C)c1NS(=O)(=O)c1c(Cl)cc(-c2ccnc(N3CCNCC3)c2)cc1Cl,1.38
10,CO/C=C(/C(=O)OC)c1ccccc1Oc1cc(Oc2ccccc2C#N)ncn1,1.05
11,Cc1nn(Cc2ccccc2)c(Cl)c1C(=O)NC1CCCCCC1,1.1
12,CCc1nn(C)c(C(=O)NCc2ccc(Oc3ccc(C)cc3)cc2)c1Cl,2.89 (active)
13,CC1(C)OB(O)c2ccc(C3=NO[C@@](c4cc(Cl)c(F)c(Cl)c4)(C(F)(F)F)C3)cc21,4.11 (active)
14,Cc1cc(C2=NO[C@@](c3cc(Cl)c(F)c(Cl)c3)(C(F)(F)F)C2)ccc1C(=O)NCc1ccc2c(c1)C(C)(C)OB2O,4.21 (active)
